The list is not random: actives were taken first. Their share in the collection is about 3%.
PAFAH1B2 inh = blocks human PAF acetylhydrolase 1b catalytic subunit 2 | P68402 | recombinant PAFAH1B2, FP-rhodamine activity probe, fluorescence polarization | inhibition, % at 3.39 µM | 340,000 compounds, 1.2% hits | AID 492953;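 active = inhibition above the mean of all tested compounds plus 3 SD, cut at about 24% in these data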;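 note: 0% = enzyme with DMSO and 100% = wells lacking PAFAH1B2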
Target sequence (P68402 whole entry, looked up): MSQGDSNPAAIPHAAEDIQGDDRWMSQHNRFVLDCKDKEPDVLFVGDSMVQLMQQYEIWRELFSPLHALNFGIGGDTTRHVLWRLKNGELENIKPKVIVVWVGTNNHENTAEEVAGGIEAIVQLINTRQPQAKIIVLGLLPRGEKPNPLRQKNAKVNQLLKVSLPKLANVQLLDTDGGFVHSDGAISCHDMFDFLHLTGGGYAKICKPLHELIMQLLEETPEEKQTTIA
PP5 inh = PP5 (human) phosphatase inhibition; P53041; purified PP5c, OMFP substrate fluorescence; inhibition, % at 6.7 µM; 320,000 compounds, 0.18% hits; AID 1987;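 active = inhibition above the campaign's mean inhibition across all tested compounds plus 3 SD, cut at about 9.5% in these data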;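 note: 0% = DMSO only and 100% = 100 µM cantharidin control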
PAFAH2 FP inh = PAFAH2 (human) inhibition; Q99487; recombinant PAFAH2, FP-rhodamine activity probe, fluorescence polarization; inhibition, % at 3.39 µM; 340,000 compounds, 0.99% hits;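 active = inhibition above the mean over all tested compounds plus 3 SD, cut at about 30% in these data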;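 note: inhibitors block probe labeling of enzyme so polarization drops; 0% = enzyme with DMSO and 100% = wells lacking PAFAH2 protein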
pPAFAH FP inh = inhibitors of human plasma PAF acetylhydrolase (pPAFAH); inhibition, % at 3.39 µM; 330,000 compounds, 1.5% hits; recombinant pPAFAH, FP-rhodamine probe fluorescence polarization; Q13093;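 active = inhibition above the mean inhibition across the screen plus 3 SD, cut at about 25% in these data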;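 note: inhibitors block binding of the rhodamine activity-based probe so polarization drops; 0% = enzyme with DMSO and 100% = wells lacking pPAFAH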
PAFAH1B3 FP inh = PAFAH1B3 (human) inhibition; recombinant PAFAH1B3, FP-rhodamine probe, fluorescence polarization; inhibition, % at 3.39 µM; 340,000 compounds, 0.28% hits; AID 492972;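 active = inhibition above the screen-wide average of all tested compounds plus 3 SD, cut at about 25% in these data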;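 note: 0% = enzyme with DMSO only and 100% = wells lacking PAFAH1B3 protein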
Target sequence (Q15102 whole entry, looked up): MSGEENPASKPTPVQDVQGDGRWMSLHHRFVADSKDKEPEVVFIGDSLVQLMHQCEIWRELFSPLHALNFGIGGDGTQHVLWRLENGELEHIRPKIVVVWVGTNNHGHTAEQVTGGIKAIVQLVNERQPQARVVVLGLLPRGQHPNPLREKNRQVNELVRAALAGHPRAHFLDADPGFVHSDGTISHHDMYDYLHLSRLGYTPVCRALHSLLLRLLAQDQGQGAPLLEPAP
Fh CTSL1 inh = blocks F. hepatica cathepsin L1 in PFM18AAP counter-screen | recombinant F. hepatica cathepsin L1, Z-Leu-Arg-MCA fluorescence | inhibition, % at 5.96 µM | 300,000 compounds, 0.49% hits | AID 1906;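 active = inhibition above the mean of all tested compounds plus 3 SD, set per screening campaign, cut at about 17% in these data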;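 note: 0% = plate median of test compound wells and 100% = 1 µM Z-Phe-Ala-diazomethylketone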
Active calls of the source: *; · = no result given.

SMILES	PAFAH1B2 inh	PP5 inh	PAFAH2 FP inh	pPAFAH FP inh	PAFAH1B3 FP inh	Fh CTSL1 inh
COc1ccccc1N1CCN(C(=O)c2cc3ccccc3[nH]2)CC1	0	2	-3	-3	1	18*
C=C[C@]1(C)C=C2CC[C@H]3[C@@](C)(CCC[C@@]3(C)C(=O)O)[C@@H]2CC1	48*	·	9	4	0	·
O=C(CN1CCN(c2ccc(O)cc2)CC1)Nc1ccc2c(c1)OCCCO2	6	3	9	8	4	·
CC(=O)Nc1ccc(S(=O)(=O)N(C)CC(=O)OCC(=O)NC(C)C23CC4CC(CC(C4)C2)C3)cc1 (configuration not stated)	25*	2	7	-3	8	-3
COc1cc(C2Nc3ccc4ccccc4c3C3=C2C(=O)CC(C)(C)C3)ccc1OCC(=O)O (configuration not stated)	2	-1	-1	0	14	3
COc1cc(C(=O)OCC(=O)N2CCC(Cc3ccccc3)CC2)cc(OC)c1OC	1	0	5	5	11	-4
CC1(C)Cc2ccccc2C2=C(C(=O)N3CCCCCC3)C(=O)C(=O)N21	61*	-1	1	1	0	0
C[C@H](CO)N1C[C@H](C)[C@H](CN(C)Cc2ccc(-c3ccccc3)cc2)Oc2ccc(NS(=O)(=O)c3ccccc3)cc2CC1=O	5	·	0	34*	-1	·
COc1ccc2nc(-c3ccco3)c(-c3ccco3)nc2c1	26*	2	56*	47*	33*	11
O=C(COC(=O)c1ccc(F)cc1)NC1CC1	4	3	22	1	8	·
C=CCOc1ccc(C2OC34CCCCC3C(C#N)(C#N)C2(C#N)C(=N)O4)cc1 (configuration not stated)	42*	3	56*	10	51*	1
CC(OC(=O)c1ccc2c(=O)n3c(nc2c1)CCC3)C(=O)NC1CCCCC1C (configuration not stated)	3	0	-7	2	12	-1
O=C(O)Cc1ccc2c(c1)N(S(=O)(=O)c1cccc(C(F)(F)F)c1)CC(C(=O)O)O2 (configuration not stated)	27*	1	2	-2	-5	-1
O=C(CN1CCN(Cc2ccc(F)cc2Cl)C1=O)NCCc1ccc(Cl)cc1	18	0	-6	34*	0	-2
CCN(CC)c1ccc(/C=C(\C#N)C(=O)c2ccc(Br)cc2)cc1	55*	-6	81*	-4	41*	2
Cc1c(Cl)cccc1NC(=O)CCN1C(=O)C2CC=CCC2C1=O (configuration not stated)	5	0	2	7	2	-2
CN1C(=O)/C(=C/c2ccc(C(=O)Nc3ccc(O)cc3C(=O)O)cc2)SC1=S	7	-3	2	30*	15	1
Cc1ccc(-c2ccc(CCC(=O)O)n2-c2ccc(O)cc2)cc1	13	3	-5	21	6	5
CCN(CC)c1ccc(C(=O)OCC(=O)N(C(C)C)C(C)C)cc1	5	2	27	6	6	6
COC(=O)CCC(=O)N1CCC(CCC(=O)NCc2ccc(F)cc2)CC1	3	·	-3	·	-1	·
O=C(NNc1ccccc1)c1ccc(Cl)c(Cl)c1	3	·	5	·	7	·
CCSc1nnc(NC(=O)C2Cc3ccccc3CN2S(=O)(=O)CC)s1 (configuration not stated)	2	1	2	8	3	1
COc1cccc(C(=O)NNC(=O)c2ccc(NS(=O)(=O)c3cccs3)cc2)c1OC	2	-2	4	26*	2	3
Cc1ccccc1CN1CCNC(=O)C1CC(=O)NC1CCCCCCC1 (configuration not stated)	7	0	2	3	6	-15
O=[N+]([O-])c1cc(C2Nc3cccc4cccc(c34)N2)ccc1Cl	37*	0	8	0	13	2
SMILES	PAFAH1B2 inh	PP5 inh	PAFAH2 FP inh	pPAFAH FP inh	PAFAH1B3 FP inh	Fh CTSL1 inh
Cc1ccc(S(=O)(=O)NCc2ccc(C(=O)N3CCN(c4ccccn4)CC3)cc2)cc1	-5	5	0	9	-6	-2
Cc1ccc(-c2c(C(=O)NCc3ccccc3)oc(=O)c3ccccc23)cc1	10	3	24	32*	1	7
COC(=O)C[C@H]1C=C[C@@H](C(C(=O)OC)C(=O)OC)CN1C(C)=O	4	·	-9	·	1	·
CCN(CC)C(=O)CC(c1ccccc1)c1ccco1 (configuration not stated)	-3	2	-6	4	3	36*
COc1ccc(NS(=O)(=O)c2cccc(NC(=O)c3ccc(S(=O)(=O)N4CCCCCC4)cc3)c2)cc1	-18	1	-86	-27	-39	-1
Cc1ccc(NS(=O)(=O)c2ccc(C(=O)N3CCC3)cc2)cc1	-1	-1	2	28*	0	4
O=C(NCc1ccccc1)c1cccc(COc2cc(Cl)ccc2Cl)c1	8	1	-15	-6	2	9
COc1ccc(C(c2nnnn2C2CCCCC2)N2CCN(C)CC2)c(OC)c1 (configuration not stated)	5	0	4	-4	9	18*
Cc1ccc(CS(=O)(=O)CC(C)(O)c2ccc(Cl)cc2)cc1 (configuration not stated)	27*	1	-1	8	-8	-9
O=C(COC(=O)C12CC3CC(CC(Br)(C3)C1)C2)NNC(=O)c1ccccc1	52*	1	3	4	5	·
Cc1ccc(SCc2[nH]nc3c2C(c2ccco2)C(C#N)=C(N)O3)cc1 (configuration not stated)	34*	1	7	7	14	-1
CN(CCc1ccccn1)C(=S)NC(=O)c1ccco1	53*	0	1	4	5	-2
O=C1CSC(c2ccccc2)N1CCc1ccccc1 (configuration not stated)	9	-1	-9	1	-4	2
Cc1ccc(SCC(=O)NCC2CCCO2)cc1 (configuration not stated)	25*	1	0	1	-1	-2
Cc1ccc(-c2csc(N3N=C(c4ccccc4)/C(=C\c4ccc(N(C)C)cc4)C3=O)n2)cc1	·	1	·	28*	·	-1
O=C(O)COc1ccccc1C(Nc1ccccn1)c1cc(Cl)c2cccnc2c1O (configuration not stated)	2	-2	29	32*	3	0
COc1ccccc1N(C)S(=O)(=O)c1ccc(Cl)c(C(=O)Nc2ccccc2N2CCOCC2)c1	3	·	3	·	-3	·
CCCCCCCCCCS(=O)(=O)N/N=C/c1ccc([N+](=O)[O-])cc1	30*	0	2	10	8	2
CC(C)Cc1nnc(NC(=O)c2cc([N+](=O)[O-])ccc2N2CCOCC2)s1	5	3	1	3	7	2
O=C(NCCc1ccccc1C(F)(F)F)C1CCC(=O)N(C2CC2)C1 (configuration not stated)	-7	4	-3	0	4	-3
CC(C)C[C@H](NC(=O)OC(C)(C)C)C(=O)N[C@@H](CO)[C@H](O)[C@@H]1C[C@@H]1C(=O)NC1CC1	-1	2	0	5	9	20*
Cc1ccc(C(=O)Cn2ncsc2=N)cc1	2	1	11	1	2	62*
O=C(O)c1ccc(N/N=C/c2ccc(-c3ccc(Br)cc3)o2)cc1	10	3	13	27*	8	2
O=C(CSCc1ccc(Cl)cc1)Nc1nccs1	28*	2	9	3	8	-1
